Compounds with a hit are over-represented: about 3.6% of the library has one in this group of screens.
LDHA inh – blocks human lactate dehydrogenase A | P00338 | purified LDHA, NADH/diaphorase-resazurin fluorescence; hits give low values | activity change, % (values are at about 110 or 230 µM) | 480,000 tested, 0.15% active; in the data active = activity change below about -30%;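 also: plate controls were DMSO wells for no effect and wells without enzyme for full effect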
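Enzyme activity of human lactate dehydrogenase 5 (2 nM; 0.06 mM NADH, 0.2 mM pyruvate, 5 min, RT) is measured via a resazurin/diaphorase fluorescence readout of residual NADH.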
D1 agonist – human D1 receptor agonism; HEK293 T-REx D1 cells, calcium flux, agonist mode; activation, % at 2 µM; 360,000 tested, 1% active; AID 504660; P21728; also: 0% is about no effect
Target sequence (P21728 whole entry, looked up): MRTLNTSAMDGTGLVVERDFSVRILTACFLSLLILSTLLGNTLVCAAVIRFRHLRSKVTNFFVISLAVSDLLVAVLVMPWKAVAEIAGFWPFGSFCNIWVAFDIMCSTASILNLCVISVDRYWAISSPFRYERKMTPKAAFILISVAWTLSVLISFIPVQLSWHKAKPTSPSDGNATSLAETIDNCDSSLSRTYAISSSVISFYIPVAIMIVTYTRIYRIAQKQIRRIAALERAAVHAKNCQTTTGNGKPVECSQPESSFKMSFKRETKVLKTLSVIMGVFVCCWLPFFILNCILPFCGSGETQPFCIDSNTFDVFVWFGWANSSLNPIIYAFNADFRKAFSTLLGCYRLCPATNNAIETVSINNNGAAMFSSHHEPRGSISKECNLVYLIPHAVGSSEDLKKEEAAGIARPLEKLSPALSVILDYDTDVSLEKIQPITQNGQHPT
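Inducible HEK293 T-REx D1 cells, force-coupled to calcium signalling, were plated at 4000 cells/well with tetracycline and held overnight at 30 C. After no-wash calcium dye loading, compound-evoked calcium rise over 180 s flagged agonists.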
D1 antag – antagonists of human D1 dopamine receptor; P21728; HEK293 TREx D1 cells, calcium flux, dopamine EC80; hits give low values; activity change, negative = inhibition, % at 10 µM; 360,000 tested, 3.2% active; AID 504652; in the data active = activity change below about -30%; also: % is scaled to controls: 0 for no effect and ±100 for the full control effect
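Cells carrying a force-coupled, tetracycline-inducible human D1 receptor report calcium flux. Each well gets a 10 s baseline, compound with 180 s monitoring, then an EC80 dopamine stimulus with a second 180 s kinetic read.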
TRHR ag – TRH receptor (human) agonism. activation, % at 2 µM. TRHR cells, calcium flux fluo-8, FDSS agonist mode. 360,000 tested, 0.18% active. P34981. AID 493084; also: 0% is about no effect
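Fluo-8-loaded TRHR cells; 10 s baseline, compound added, kinetic Ca2+ fluorescence read 1/s, agonist mode.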
D1 potentiator – enhances dopamine response at the human D1 receptor; HEK293 TREx D1 cells, calcium flux, dopamine EC20 potentiation; potentiation, % at 10 µM; 360,000 tested, 0.036% active; AID 504651; in the data active = potentiation above about 30%; also: 0% is about no effect
TRHR PAM – allosterically enhances the human TRH receptor | TRHR cells, fluo-8 calcium fluorescence, EC20 TRH enhancement | enhancement, % at 2 µM | 360,000 tested, 0.66% active | AID 493056; in the data active = enhancement above about 30%; also: 0% is about no effect
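Enhancer read-out: after compound pinning and an initial kinetic agonist-mode read, an EC20 of TRH (10 nM final) was injected and fluo-8 calcium signal (Ex 480/Em 530) followed at 1 s/cycle for 100 cycles in TRHR-expressing cells.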
* hit, by the source's call; · = not tested or not shown. Rule as the data show it, unless noted: active = activation above about 30%; inactive = the rest.

SMILES	LDHA inh	D1 agonist	D1 antag	TRHR ag	D1 potentiator	TRHR PAM
Cc1ccc2[nH]cc(C(C(=O)O)N3CCCN(c4ccc(C(F)(F)F)cn4)CC3)c2c1 (stereo unspecified)	-3	·	·	·	·	·
O=C(CSc1ccccc1C(=O)O)NC1CCCCCC1	-13	2	-39*	0	-5	-2
O=C(CN1CCN(Cc2ccc3c(c2)OCO3)CC1)N1CCc2[nH]c3ccc(F)cc3c2C1	-5	34*	-27	0	-1	-1
CCOC(=O)c1noc2nc(C)n(CC(=O)Nc3cc(C)ccc3OC)c(=O)c12	-5	·	·	·	·	·
COc1cccc(CNC(=O)COC(=O)/C(C#N)=C/c2ccc(N(C)C)cc2)c1	-1	74*	-17	13	·	1
O=C(COC(=O)COc1ccc2ccccc2c1)NCC(F)(F)F	2	25	-32*	0	3	-7
Cc1cccc(N2CC34C=CC(O3)C(C(=O)O)C4C2=O)c1 (stereo unspecified)	-6	1	-13	0	0	2
CC(C)S(=O)(=O)CC(=O)O	6	·	·	·	·	·
COc1ccccc1CNc1nc2ccccc2n1CCN1CCCCC1	0	11	-35*	0	5	-7
N#Cc1nc(-c2ccco2)oc1N1CCN(CC(=O)N(c2ccccc2)C2CCS(=O)(=O)C2)CC1 (stereo unspecified)	0	·	·	·	·	·
N#Cc1c2ccc(O)cc2n2ccccc12	17	58*	-3	25	-5	-14
Cc1nn2c(C)c(C(=O)NCC(C)c3ccccc3)cnc2c1-c1ccccc1 (stereo unspecified)	-4	1	3	0	1	35*
CC(C)OC(=O)/C(=C\c1ccccc1)NC(=O)c1ccccc1	1	-1	5	0	-3	-4
COc1ccccc1NC(=O)c1cc2c(n(-c3ccc(C)cc3)c1=O)CC(C)(C)CC2=O	-2	-2	-31*	2	-1	-7
C=CCOc1ccc(/C=N\NC(N)=S)cc1	-10	0	-62*	-1	-5	33*
O=[N+]([O-])c1cccc(-c2csc(N/N=C/c3cccc(O)c3)n2)c1	-8	2	-43*	1	-12	-1
O=C(Nc1ccc([N+](=O)[O-])cc1)Nc1nc(-c2ccc(Cl)s2)cs1	-12	29	-47*	0	-7	5
CC(C(=O)NCc1ccc(Cl)cc1)N1CCCC(C(F)(F)F)C1 (stereo unspecified)	9	·	·	·	·	·
COc1ccc(Cl)cc1NC(=S)N1CCN(c2ncccn2)CC1	-1	3	2	-2	3	1
N#C/C(=C\c1ccc(N2CCOCC2)o1)c1nc2ccccc2[nH]1	15	64*	-20	0	-2	3
Cc1ccc(/C=N/NC(=O)c2nnn(-c3nonc3N)c2CN(C)C)o1	-1	0	-14	-1	-4	32*
CN(CC(O)COc1ccc2ccccc2c1)C1CCCCC1 (stereo unspecified)	1	32*	-3	2	-8	-7
CC1CCC(C)[S+]1c1cc(O)ccc1O (stereo unspecified)	91	·	·	·	·	·
O=C(CCc1ncc(-c2ccc(F)cc2)o1)N1CCN(c2ccc([N+](=O)[O-])cc2)CC1	-1	·	·	·	·	·
CC(=O)Nc1ccc(S(=O)(=O)N2CCC(C(=O)c3ccc(F)cc3)CC2)cc1	3	4	-7	0	-9	7
SMILES	LDHA inh	D1 agonist	D1 antag	TRHR ag	D1 potentiator	TRHR PAM
Cn1c(-c2ccccc2)c(C(=O)CCl)c2ccccc21	-9	4	-16	-1	-3	-5
COC(=O)[C@H](Cc1ccccc1)NC(=O)c1cc(COc2c(F)cccc2F)on1	-2	31*	-20	0	-1	3
COc1ccccc1C(=O)Nc1c[nH]c(=O)[nH]c1=O	-6	1	0	1	-1	4
COc1cccc(-c2nc3c(C#N)c[nH]n3c2NC2CCCC2)c1OC	-4	6	-52*	0	-3	-8
O=C(CSc1nc2cc(S(=O)(=O)N3CCOCC3)ccc2o1)NC12CC3CC(CC(C3)C1)C2	2	·	·	·	·	·
Cc1ccc(C(=O)n2nc(NCc3ccccc3)nc2NCc2ccccc2)cc1	-13	·	·	·	·	·
COc1cc(/C=C(\C#N)c2ccccc2)c(Br)cc1OCc1ccccc1Cl	15	·	·	·	·	·
COCCCNC(=O)/C(C#N)=C/c1cccc(NC(=O)c2ccccc2Cl)c1	-7	2	-16	0	-6	-8
CCO[C@H]1OC(C(=O)O)=C[C@@H](C(C)(C)C)[C@@H]1CCCO	4	·	·	·	·	·
COc1ccc(OCCCC(=O)Nc2cccc(C(C)=O)c2)cc1	-4	9	-47*	-1	-5	0
COC(=O)c1sccc1NC(=O)Nc1cccc(OC)c1	-6	1	-1	0	1	-3
O=C(CNC(=O)c1ccc(S(=O)(=O)N2CCCC2)cc1)N/N=C/c1ccccc1Cl	-3	2	-1	-1	-6	1
CCOC(=O)/C(C#N)=C/c1cc(Br)ccc1OCc1c(F)cccc1Cl	-3	·	·	·	·	·
O=C(Nc1ccc2c(c1)OCCO2)N1c2ccccc2Sc2ccccc21	11	·	·	·	·	·
COc1ccc(CN2CC3=C(C2=O)C(c2ccc(SC)cc2)NC(=O)N3)cc1 (stereo unspecified)	-9	·	·	·	·	·
O=C(O)c1ccc(N/N=C/C2=C(N3CCOCC3)C(=C\c3ccccc3)/CC2)cc1	-1	83*	-19	18	-3	-8
Cn1c(=O)[nH]c(=O)c2c1nc(CN1CCN(c3cccc(Cl)c3)CC1)n2CCCc1ccccc1	-8	2	-31*	-1	-8	-15
COc1cc(CNC23CC4CC(CC(C4)C2)C3)ccc1OCc1ccccc1	-2	85*	-40*	6	3	-3
CCOc1cc(N)ccc1OC(F)F	5	·	·	·	·	·
O=C(NCCS(=O)(=O)N1CCCC1)c1ccccc1	-6	3	29	-1	0	5
Cn1cnnc1SCc1coc(-c2cccc(Cl)c2)n1	-7	·	·	·	·	·
COc1cccc(NC(CNS(=O)(=O)c2ccc(Cl)cc2)c2ccccc2)c1 (stereo unspecified)	7	9	-34*	-1	-3	7
O=C(NCc1ccc(N2CCCC2=O)cc1)c1cc(COc2c(F)cccc2F)on1	2	18	-32*	0	-6	0
COc1cccc(/C=C/C(=O)c2ccc(C(=O)O)s2)c1OC	-4	·	·	·	·	·
CCc1ccc2oc(=O)cc(CN3CCN(CCO)CC3)c2c1	-2	5	-50*	1	-1	5

Bioassay records from PubChem BioAssay.
